Reference: PubChem BioAssay (EPA / NIEHS)
Where “and” joins values, the source holds several entries; their conditions need not be identical. Identical values can stand only once. Results filed as inconclusive are left out. Where a structure was tested more than once in an assay, its records may differ in their call. Calls of active or inactive are those of the source. The calls were made as follows, unless noted: active = hit-call score of the fitted dose curve at least 0.9, where 1 is the maximum; inactive = score below 0.9.

Experiments:
[1] = BSK_3C_TissueFactor: BioMAP Diversity Plus: 3C Assay for Tissue Factor Biomarker Activity (AID 2282997); settings: BioMAP 3C HUVEC, tissue factor biomarker readout; actives raise or lower the signal
Method in brief: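 Tissue Factor measured by ELISA, 24 h after treatment of primary HUVEC in the BioMAP 3C setting.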

[2] = read-out: Intercellular Adhesion Molecule 1 (ICAM1), ICAM1 (gene 3383); assay: BSK_3C_ICAM1: BioMAP Diversity Plus: 3C Assay for Intercellular Adhesion Molecule 1 (ICAM1) Biomarker Activity (AID 2283003); settings: primary human endothelial cells (HUVEC); actives raise or lower the signal
Method in brief: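 Chemicals are dosed onto primary human umbilical vein endothelium (3C system). After 24 h, ICAM-1 is measured by ELISA, and responses are fitted bidirectionally relative to DMSO.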

[3] = read-out: Interleukin-8 (IL8), CXCL8 (gene 3576); assay: BSK_3C_IL8: BioMAP Diversity Plus: 3C Assay for Interleukin-8 (IL8) Biomarker Activity (AID 2283020); settings: primary human endothelial cells (HUVEC); actives raise or lower the signal
Method in brief: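 Endothelial primary cells of human umbilical vein origin are dosed with chemical; after 24 h the IL-8 biomarker is measured by ELISA, and concentration–response is fitted in both directions versus DMSO.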

[4] = read-out: Thrombomodulin, THBD (gene 7056); assay: BSK_3C_Thrombomodulin: BioMAP Diversity Plus: 3C Assay for Thrombomodulin Biomarker Activity (AID 2283029); settings: primary human endothelial cells (HUVEC); actives raise or lower the signal
Method in brief: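 Endothelial cells from umbilical vein are dosed with test chemical and incubated 24 h. Thrombomodulin is then quantified by ELISA, with DMSO serving as negative control and activity baseline.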

[5] = read-out: Urokinase-type plasminogen activator receptor (uPAR), PLAUR (gene 5329); assay: BSK_4H_uPAR: BioMAP Diversity Plus: 4H Assay for Urokinase-type plasminogen activator receptor (uPAR) Biomarker Activity (AID 2283030); settings: primary human endothelial cells (HUVEC); actives raise or lower the signal
Method in brief: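 Human umbilical vein endothelial cells in the 4H system, 24 h after chemical dosing. Cell-surface uPAR measured by ELISA, fitted in both directions versus DMSO; cytotoxicity checked by SRB total protein in parallel cultures.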

[6] = read-out: Vascular endothelial growth factor receptor 2 (Homo sapiens) (UniProt P35968); assay: BSK_4H_VEGFRII: BioMAP Diversity Plus: 4H Assay for Vascular endothelial growth factor receptor 2 (VEGFR2) Biomarker Activity (AID 2283031); settings: primary human endothelial cells (HUVEC); actives raise or lower the signal;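 as to AC50: cell-surface VEGFR2 protein level quantified by ELISA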
Method in brief: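 Primary human umbilical vein endothelial cells (4H system), 24 h exposure; cell-surface VEGFR2 measured by ELISA. Bidirectional fitting versus DMSO; cytotoxicity checked in parallel by SRB total-protein staining.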

[7] = read-out: serum amyloid A (SAA), SAA1 (gene 6288); assay: BSK_CASM3C_SAA: BioMAP Diversity Plus: CASM3C Assay for serum amyloid A (SAA) Biomarker Activity (AID 2283049); settings: primary human coronary artery smooth muscle cells; actives raise or lower the signal;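 also: SAA protein level quantified by ELISA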
[8] = read-out: Thrombomodulin, THBD (gene 7056); assay: BSK_CASM3C_Thrombomodulin: BioMAP Diversity Plus: CASM3C Assay for Thrombomodulin Biomarker Activity (AID 2283051); settings: primary human coronary artery smooth muscle cells; actives raise or lower the signal;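 also: thrombomodulin protein level measured by ELISA 24 h after dosing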
[9] = read-out: Vascular cell adhesion molecule 1 (VCAM1), VCAM1 (gene 7412); assay: BSK_CASM3C_VCAM1: BioMAP Diversity Plus: CASM3C Assay for Vascular cell adhesion molecule 1 (VCAM1) Biomarker Activity (AID 2283055); settings: primary human coronary artery smooth muscle cells; actives raise or lower the signal;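 also: VCAM-1 protein level quantified by ELISA on the cells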
[10] = read-out: Tissue Factor, F3 (gene 2152); assay: BSK_LPS_TissueFactor: BioMAP Diversity Plus: LPS Assay for Tissue Factor Biomarker Activity (AID 2283084); settings: primary human HUVEC with PBMC; actives raise or lower the signal
Method in brief: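 Human umbilical vein endothelial cells co-cultured with PBMC were dosed with compound. Cell-surface CD142 was measured by ELISA 24 h later. Activity was fitted bidirectionally against DMSO, with SRB total-protein staining in parallel cultures for cytotoxicity.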

[11] = read-out: Monocyte Chemoattractant Protein-1 (MCP1), CCL2 (gene 6347); assay: BSK_hDFCGF_MCP1: BioMAP Diversity Plus: hDFCGF Assay for Monocyte Chemoattractant Protein-1 (MCP1) Biomarker Activity (AID 2284285); settings: primary human foreskin fibroblasts
Method in brief: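 MCP-1 ELISA readout was taken 24 hours after dosing primary human dermal fibroblasts in the hDFCGF system, with DMSO as baseline. Parallel sulforhodamine B staining of total protein tracked overt cytotoxicity.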

[12] = ATG_M_19_CIS: Attagene CIS-FACTORIAL HepG2 Assay for M19 Transcription Factor (Internal Marker) (AID 2282939); settings: HepG2 Attagene CIS-FACTORIAL M19 internal marker reporter; actives raise or lower the signal
Method in brief: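 HepG2 cells transiently transfected with cis-regulated multiplexed reporter units, dosed 24 h. Reporter mRNA quantified by RT-PCR and capillary electrophoresis; internal background marker fitted bidirectionally versus DMSO.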

[13] = target: Hypoxia-inducible factor 1-alpha (Homo sapiens) (UniProt Q16665); assay: ATG_HIF1a_CIS: Attagene CIS-FACTORIAL HepG2 Assay for human Hypoxia Inducible Factor 1 (HIF1A) (AID 2282951); settings: HepG2 Attagene cis-factorial HIF1a reporter transcription; actives raise or lower the signal
Sequence of Hypoxia-inducible factor 1-alpha (Homo sapiens) (Q16665 whole entry, looked up): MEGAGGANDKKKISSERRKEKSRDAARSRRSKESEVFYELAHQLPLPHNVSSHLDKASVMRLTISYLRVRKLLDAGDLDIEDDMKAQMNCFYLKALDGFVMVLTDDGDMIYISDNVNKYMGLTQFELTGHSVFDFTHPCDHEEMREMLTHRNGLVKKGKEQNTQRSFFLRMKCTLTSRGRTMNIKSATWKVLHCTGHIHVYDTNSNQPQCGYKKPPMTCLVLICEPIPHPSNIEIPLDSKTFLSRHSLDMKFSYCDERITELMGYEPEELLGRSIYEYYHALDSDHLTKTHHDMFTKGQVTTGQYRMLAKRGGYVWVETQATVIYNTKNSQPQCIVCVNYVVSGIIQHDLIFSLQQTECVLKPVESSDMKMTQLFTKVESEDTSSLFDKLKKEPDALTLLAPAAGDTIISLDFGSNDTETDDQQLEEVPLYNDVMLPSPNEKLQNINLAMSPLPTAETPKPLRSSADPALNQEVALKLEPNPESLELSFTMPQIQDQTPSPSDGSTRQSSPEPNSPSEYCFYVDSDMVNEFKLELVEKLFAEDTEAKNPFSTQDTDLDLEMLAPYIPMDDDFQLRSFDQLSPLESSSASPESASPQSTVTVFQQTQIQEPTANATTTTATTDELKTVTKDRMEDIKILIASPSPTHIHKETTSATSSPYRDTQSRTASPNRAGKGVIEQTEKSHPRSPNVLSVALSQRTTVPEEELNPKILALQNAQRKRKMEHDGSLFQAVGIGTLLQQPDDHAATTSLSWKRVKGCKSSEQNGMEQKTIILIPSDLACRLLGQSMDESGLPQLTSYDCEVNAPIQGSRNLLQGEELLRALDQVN
Method in brief: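 Cis-element reporter constructs were transiently transfected into HepG2 cells, which were treated for 24 h; reporter RNA was reverse-transcribed, amplified, labelled and resolved by capillary electrophoresis.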

[14] = target: Hepatocyte nuclear factor 6 (Homo sapiens) (UniProt Q9UBC0); assay: ATG_HNF6_CIS: Attagene CIS-FACTORIAL HepG2 Assay for human Hepatocyte Nuclear Factor 6 (HNF6) (AID 2282952); settings: HepG2 Attagene cis-factorial HNF6 reporter transcription; actives raise or lower the signal
Sequence of Hepatocyte nuclear factor 6 (Homo sapiens) (Q9UBC0 whole entry, looked up, the tested form may be a part): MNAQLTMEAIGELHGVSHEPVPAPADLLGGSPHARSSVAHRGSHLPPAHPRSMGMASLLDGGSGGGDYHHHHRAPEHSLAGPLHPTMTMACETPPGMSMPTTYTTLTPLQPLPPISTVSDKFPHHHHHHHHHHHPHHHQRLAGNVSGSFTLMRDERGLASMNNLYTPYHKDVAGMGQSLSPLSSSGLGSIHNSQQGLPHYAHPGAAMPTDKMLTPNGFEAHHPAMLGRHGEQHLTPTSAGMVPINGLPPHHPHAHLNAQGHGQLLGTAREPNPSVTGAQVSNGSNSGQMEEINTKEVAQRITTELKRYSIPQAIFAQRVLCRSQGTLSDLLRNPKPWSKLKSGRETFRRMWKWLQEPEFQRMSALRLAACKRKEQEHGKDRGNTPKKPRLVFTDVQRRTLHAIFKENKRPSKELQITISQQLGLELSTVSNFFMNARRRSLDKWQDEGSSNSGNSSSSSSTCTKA
Method in brief: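 First, HepG2 cells were transfected with the multiplexed cis reporter library and dosed with chemical for 24 h. Next, RNA was reverse-transcribed, PCR-amplified and fluorescently labelled. Finally, HpaI-digested fragments were read by capillary electrophoresis.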

[15] = target: Heat shock factor protein 1 (Homo sapiens) (UniProt Q00613); assay: ATG_HSE_CIS: Attagene CIS-FACTORIAL HepG2 Assay for human Heat Shock Transcription Factor 1 (HSE) (AID 2282953); settings: HepG2 HSE cis-reporter, Attagene RNA transcription; actives raise or lower the signal
Sequence of Heat shock factor protein 1 (Homo sapiens) (Q00613 whole entry, looked up): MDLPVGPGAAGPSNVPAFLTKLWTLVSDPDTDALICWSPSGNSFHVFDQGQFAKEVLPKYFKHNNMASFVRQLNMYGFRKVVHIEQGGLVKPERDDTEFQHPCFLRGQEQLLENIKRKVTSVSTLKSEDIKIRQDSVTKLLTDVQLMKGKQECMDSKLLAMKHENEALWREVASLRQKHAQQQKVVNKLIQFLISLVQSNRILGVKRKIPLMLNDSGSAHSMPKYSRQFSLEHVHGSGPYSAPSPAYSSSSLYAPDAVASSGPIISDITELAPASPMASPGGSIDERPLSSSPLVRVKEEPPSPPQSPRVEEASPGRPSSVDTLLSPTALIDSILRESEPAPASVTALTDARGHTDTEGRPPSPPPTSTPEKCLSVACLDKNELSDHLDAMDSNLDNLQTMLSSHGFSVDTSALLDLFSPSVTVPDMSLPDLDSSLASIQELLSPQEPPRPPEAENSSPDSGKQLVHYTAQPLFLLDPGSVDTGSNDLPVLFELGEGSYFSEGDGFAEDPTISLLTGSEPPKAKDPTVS
Method in brief: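 HepG2 cells transfected with cis-promoter reporter units sensing endogenous transcription factor activity; reporter mRNA quantified 24 h post-dose by RT-PCR and capillary electrophoresis of 6-FAM-labelled products. Bidirectional fitting against DMSO.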

[16] = ATG_PXRE_CIS: Attagene CIS-FACTORIAL HepG2 Assay for human Pregnane X Receptor Element (PXRE) (AID 2282957); settings: HepG2 Attagene CIS-FACTORIAL PXRE reporter, mRNA; actives raise or lower the signal
Method in brief: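 After a 24 h chemical incubation, total RNA from transfected HepG2 cells was reverse-transcribed and reporter cDNA amplified, FAM-labeled, HpaI-digested and sized by capillary electrophoresis. DMSO served as baseline for bidirectional curve fitting.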

[17] = ATG_M_19_TRANS: Attagene TRANS-FACTORIAL HepG2 Assay for M19 Transcription Factor (Internal Marker) (AID 2282974; active = hit-call score of the fitted dose curve at least 0.9, where 1 is the maximum); settings: HepG2 Attagene TRANS-FACTORIAL M19 internal marker reporter
Method in brief: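 Multiplexed TRANS format: HepG2 liver cells bearing transient GAL4-UAS reporter units, chemical treatment 24 h, reporter transcripts quantified by RT-PCR plus capillary electrophoresis. DMSO defines baseline.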

[18] = ATG_XTT_Cytotoxicity: Cytotoxicity Assessment in the Attagene TRANS-FACTORIAL HepG2 Assay (AID 2283584; active = hit-call score of the fitted dose curve at least 0.9, where 1 is the maximum)
Method in brief: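 HepG2 cells transiently transfected with GAL4-UAS multiple reporter units, dosed 24 h; cytotoxicity read by XTT as loss of signal versus DMSO baseline.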

[19] = ATG_M_32_CIS: Attagene CIS-FACTORIAL HepG2 Assay for M32 Transcription Factor (Internal Marker) (AID 2282949); settings: HepG2 Attagene cis-factorial M32 reporter, mRNA; actives raise or lower the signal;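 also: background control marker of the multiplexed CIS panel rather than a real target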
Method in brief: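 HepG2 transfectants (cis-regulated reporter transcription units) dosed 24 h. Reporter mRNA by RT-PCR plus CE, analysed as gain or loss relative to DMSO.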

[20] = ATG_M_32_TRANS: Attagene TRANS-FACTORIAL HepG2 Assay for M32 Transcription Factor (Internal Marker) (AID 2282984; active = hit-call score of the fitted dose curve at least 0.9, where 1 is the maximum;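 also: transcript level of a background control reporter unit measured by RT-PCR and capillary electrophoresis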); settings: HepG2 Attagene TRANS M32 internal marker reporter
Method in brief: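 Internal-marker readout from a multiplexed transcription reporter panel. HepG2 cells were transfected with GAL4-UAS reporter units, treated 24 hours, and reporter transcript levels determined by fluorescence after RT-PCR and capillary separation.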

CCCCC(CC)COC(=O)C=Cc1ccc(OC)cc1 (stereo not drawn)
AC50 [1]: 5.17 µM (active) and 7.14 µM (active) | outcome [2]: inactive | AC50 [3]: 30.8 µM (active) and 28.7 µM (active) | AC50 [4]: 9.77 µM (active) and 8.63 µM (active) | outcome [5]: inactive | AC50 [6]: 31.7 µM (active) | outcome [6]: inactive | AC50 [7]: 32.3 µM (active) | outcome [7]: inactive | outcome [8]: inactive | AC50 [9]: 14.9 µM (active) | outcome [9]: inactive | AC50 [10]: 7.72 µM (active) | outcome [10]: inactive | AC50 [11]: 8.08 µM (active) | outcome [11]: inactive

CC1=NN(c2cc(Cl)c(S(=O)(=O)O)cc2Cl)C(=O)C1N=Nc1ccc(S(=O)(=O)O)cc1 (stereo not drawn)
outcome [12]: inactive | outcome [13]: inactive | outcome [14]: inactive | outcome [15]: inactive | AC50 [16]: 100 µM (active) | outcome [17]: inactive | outcome [18]: inactive

O=C(O)/C=C\C(=O)O
outcome [12]: inactive | outcome [19]: inactive | outcome [13]: inactive | outcome [14]: inactive | outcome [15]: inactive | AC50 [16]: 41.1 µM (active) | outcome [17]: inactive | outcome [20]: inactive | outcome [18]: inactive

COc1cc(CNC(=O)CCCC/C=C/C(C)C)ccc1O
outcome [1]: inactive | outcome [2]: inactive | outcome [3]: inactive | AC50 [4]: 15.1 µM (active) | outcome [4]: inactive | outcome [5]: inactive | outcome [6]: inactive | outcome [7]: inactive | outcome [8]: inactive | outcome [9]: inactive | outcome [10]: inactive | AC50 [11]: 0.508 µM (active) | outcome [11]: inactive

CC(C)(C)NC(=O)[C@@H]1CN(Cc2cccnc2)CCN1C[C@@H](O)C[C@@H](Cc1ccccc1)C(=O)N[C@H]1c2ccccc2C[C@H]1O
outcome [12]: inactive | outcome [19]: inactive | outcome [13]: inactive | outcome [15]: inactive | AC50 [16]: 19.6 µM (active) | outcome [17]: inactive | outcome [18]: inactive

Clc1ccccn1
outcome [19]: inactive | outcome [13]: inactive | outcome [14]: inactive | outcome [15]: inactive | outcome [17]: inactive | outcome [20]: inactive

COc1ccccc1Oc1c(NS(=O)(=O)c2ccc(C(C)(C)C)cc2)nc(-c2ncccn2)nc1OCCO
outcome [1]: inactive | outcome [2]: inactive | outcome [3]: inactive | outcome [4]: inactive | outcome [5]: inactive | outcome [6]: inactive | AC50 [7]: 3.97 µM (active) | outcome [7]: inactive | AC50 [8]: 7.25 µM (active) | outcome [8]: inactive | AC50 [9]: 10 µM (active) | outcome [9]: inactive | outcome [10]: inactive | outcome [11]: inactive

CCCc1c(OCCCCc2nn[nH]n2)ccc(C(C)=O)c1O
outcome [12]: inactive | outcome [19]: inactive | outcome [14]: inactive | outcome [15]: inactive | AC50 [16]: 27.4 µM (active) | outcome [20]: inactive | outcome [18]: inactive

O=[N+]([O-])c1cc(S(=O)(=O)Nc2ccccc2)ccc1Nc1ccccc1
AC50 [1]: 34.8 µM (active) | outcome [1]: inactive | outcome [2]: inactive | AC50 [3]: 30.7 µM (active) | outcome [3]: inactive | AC50 [4]: 20 µM (active) | outcome [4]: inactive | AC50 [5]: 33.5 µM (active) | outcome [5]: inactive | AC50 [6]: 32.6 µM (active) | outcome [6]: inactive | outcome [7]: inactive | AC50 [8]: 5.66 µM (active) and 8.09 µM (active) | AC50 [9]: 20 µM (active) | outcome [9]: inactive | AC50 [10]: 2.78 µM (active) | outcome [10]: inactive | AC50 [11]: 30.8 µM (active) and 29.7 µM (active)

CCCCn1cc[n+](C)c1
outcome [12]: inactive | outcome [19]: inactive | outcome [13]: inactive | outcome [14]: inactive | outcome [18]: inactive

CC/C=C\CC1=C(C)CCC1=O
outcome [19]: inactive | outcome [13]: inactive | outcome [14]: inactive | outcome [15]: inactive | AC50 [16]: 6.38 µM (active) | outcome [17]: inactive | outcome [20]: inactive | outcome [18]: inactive

CCO[Si](OCC)(OCC)c1ccccc1
outcome [12]: inactive | outcome [19]: inactive | outcome [13]: inactive | outcome [14]: inactive | outcome [15]: inactive | AC50 [16]: 50.9 µM (active) | outcome [17]: inactive | outcome [20]: inactive

OC(C(F)(F)F)(C(F)(F)F)C(O)(C(F)(F)F)C(F)(F)F
AC50 [1]: 23.7 µM (active) and 22.6 µM (active) | AC50 [2]: 40.6 µM (active) | outcome [2]: inactive | AC50 [3]: 39.9 µM (active) and 45.7 µM (active) | AC50 [4]: 48 µM (active) | outcome [4]: inactive | AC50 [5]: 12.7 µM (active) and 15.4 µM (active) | AC50 [6]: 30 µM (active) and 20.5 µM (active) | outcome [7]: inactive | AC50 [8]: 30 µM (active) | outcome [8]: inactive | AC50 [9]: 30 µM (active) | AC50 [10]: 30 µM (active) | AC50 [11]: 7.94 µM (active) | outcome [11]: inactive
